Shiga inhibitor: inhibitors of Shiga toxin in Vero cells; Vero cells, Shiga toxin protein synthesis inhibition reporter; inhibition, % at 38.7 µM; 290,000 tested, 9.2% active; AID 2315; in the data active = inhibition mostly above about 28%, no sharp cut-off; inactive = mostly below about 43%
CHX counter: counter-screen hit for Shiga toxin inhibitors, cycloheximide; cell reporter, cycloheximide protein synthesis inhibition counterscreen; max response, %; 300,000 tested, 12% active; AID 2314; in the data active = max response mostly above about 13%, no sharp cut-off; inactive = mostly below about 14%; note: read at 38.3 µM for the half of the compounds with a filed dose
AmpC detergent: blocks E. coli AmpC beta-lactamase in detergent assay; AmpC hydrolysis of nitrocefin, absorbance 480 nm, 0.01% Triton; 370,000 tested, 0.041% active; AID 485294; P00811; Potency, µM (titrated, usually from 114 µM), most hits filed as inhibitors; note: nearly all actives have a fitted effect of over 25% in size
Target sequence (P00811 whole entry, looked up): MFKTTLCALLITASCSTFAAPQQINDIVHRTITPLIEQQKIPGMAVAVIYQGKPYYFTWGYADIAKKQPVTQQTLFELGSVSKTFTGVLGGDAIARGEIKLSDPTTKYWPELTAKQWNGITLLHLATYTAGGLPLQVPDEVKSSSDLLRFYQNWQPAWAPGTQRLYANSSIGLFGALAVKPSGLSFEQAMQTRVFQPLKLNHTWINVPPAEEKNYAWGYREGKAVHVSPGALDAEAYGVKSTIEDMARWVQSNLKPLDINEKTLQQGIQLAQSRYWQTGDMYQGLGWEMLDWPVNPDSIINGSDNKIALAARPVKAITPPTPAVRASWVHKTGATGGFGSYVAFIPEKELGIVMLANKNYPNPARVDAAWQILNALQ
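AmpC (5.3 nM in the dispensed reagent) in 20 mM phosphate pH 7.0 with 0.01% (detergent screen) or 0.0001% Triton X-100 was preincubated with compounds for 15 min at room temperature. Nitrocefin was then added from an 800 uM solution, and hydrolysis was followed at 480 nm.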
NS1 function inh: blocks influenza NS1 protein function | Potency, µM (highest dose often 46.1 µM) | 270,000 tested, 0.4% active | AID 2326; calls by dose curve; note: actives are rising curves; nearly all actives have a fitted effect of over 50% in size
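Read-out: OD600 growth recovery of NS1-expressing budding yeast. Cells grown overnight at 30C in -URA glucose medium, washed, resuspended and diluted 1:100 in 2% galactose assay medium, pH 6.0. Same strain lacking NS1 served as positive control.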
AmpC no deterg: AmpC beta-lactamase inhibition without detergent; 330,000 tested, 0.52% active; AmpC nitrocefin hydrolysis, absorbance 480 nm, 0.0001% Triton; Potency, µM (titrated, usually from 57.1 µM), actives largely listed as inhibitors; AID 485341; note: nearly all actives have a fitted effect of over 20% in size
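20 mM phosphate pH 7.0 + 0.01% (detergent screen) or 0.0001% Triton X-100; 5.3 nM AmpC reagent; cpd preinc 15 min RT; nitrocefin (800 uM stock) to start; A480 q20 s × 4 min; Activity was normalised to no-enzyme and no-compound control wells.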
Large screens that a line does not name were inactive. The entries come from a sample that favours hits as a whole. Unless noted, calls come from the whole dose curve; as a rule, active = well fitted curve in the direction sought with a large enough effect; inconclusive = small, poorly fitted or top-dose-only effect, or another doubt; inactive = no such curve, though single readings can be large; an effect the other way counts as inactive or inconclusive.

Cc1ccc(C(=O)NC(=S)N(C)C2CCCCC2)cc1	Shiga inhibitor 126, CHX counter 50
CC(/C=C/c1ccco1)=N/NC(=O)OC(C)(C)C	CHX counter 23
Cc1ccc(CNC(C)c2ccccc2)cc1 (stereo unspecified)	none
CCOC(=O)c1sc(NC(=S)NC(=O)CC(C)C)cc1C	Shiga inhibitor 48.9, CHX counter 42.8
CC1(C)Cc2c(cnn2-c2ccc(F)cc2)C(NC(=O)CCn2cncn2)C1 (stereo unspecified)	CHX counter 25.1
CCCC(=O)Nc1ccc(Cl)c(NC(=O)c2cccnc2)c1	AmpC no deterg 0.16µM
Cc1ccsc1/C=C(\C#N)C(=O)NCc1ccco1	none
O=C(NCCc1ccccc1)c1ccccc1SCC(=O)N1CCCC1	Shiga inhibitor 97, CHX counter 27
Cc1cc(C(=O)CSc2nnc(-c3ccccc3)o2)c(C)n1CC1COc2ccccc2O1 (stereo unspecified)	Shiga inhibitor 39
Cc1ccccc1C(=O)N=c1sccn1C	CHX counter 13
CCc1ccccc1NC(=O)c1nc2nc(C)cc(C(F)F)n2n1	none (no result: Shiga inhibitor, CHX counter, NS1 function inh, AmpC no deterg)
CN(c1cccc(NC(=O)CCSc2ccccc2)c1)S(C)(=O)=O	Shiga inhibitor 35, CHX counter 38
CCOc1cc(CNc2ccc3c(c2)OCCO3)cc(Br)c1OC	none
Cc1cc(C)c(C)c(OCc2nc(-c3cccnc3)no2)c1	none
Cc1ccc(CN(C)C(=O)c2cc(COc3ccc(F)cc3Cl)on2)o1	Shiga inhibitor 50, CHX counter 31
Nc1c(C(=O)Nc2ccccc2)sc2nc(-c3cccnc3)ccc12	Shiga inhibitor 70, CHX counter 49
CCOc1cc(C=O)ccc1OCCCN1C(=O)NC(C)(C)C1=O	AmpC detergent inconclusive
COCCn1c(C)cc(C(=O)CSc2ncn[nH]2)c1C	Shiga inhibitor 71, CHX counter 36
O=C(CCC1CCCC1)Nc1ccon1	none
Cc1ccc(C2=NN(S(C)(=O)=O)C(c3cccs3)C2)cc1 (stereo unspecified)	Shiga inhibitor 178, CHX counter 35
CCc1nn(-c2ccccc2)c2nc(-c3ccc(O)cc3)c3cc(OC)c(OC)cc3c12	none (no result: Shiga inhibitor, CHX counter, NS1 function inh, AmpC no deterg)
Cc1nc2c(-c3ccc(F)cc3)cnn2c(N)c1-c1ccccc1	Shiga inhibitor 140, CHX counter 59
COc1ccc(NC(=O)Cn2c(=O)n(-c3ccc(OC)cc3)c(=O)c3ccc(C(=O)NCc4ccc(C)cc4)cc32)cc1	none (no result: Shiga inhibitor, CHX counter, NS1 function inh, AmpC no deterg)
O=C(NCc1cccnc1)C12CC3CC(CC(Cl)(C3)C1)C2	Shiga inhibitor 16.0
CCC1Oc2nc(SC)nnc2-c2ccccc2N1C(=O)c1ccccc1 (stereo unspecified)	CHX counter 16
O=C(c1ccc(F)cc1)c1ccc(N2CCCC2)cc1	Shiga inhibitor 151, CHX counter 63
COc1ccc(Cn2ncc3c4sc(C)cc4n(C)c3c2=O)cc1	none (no result: AmpC detergent, NS1 function inh, AmpC no deterg)
CCCOC(=S)NC(=O)c1sc2ccccc2c1Cl	Shiga inhibitor 63, CHX counter 40
COc1ccc(C(=O)OCCCN(C)C)cc1OC	CHX counter 45
C=C(C)CSc1nnc(-c2ccccc2)n1N	Shiga inhibitor 74.6, CHX counter 23.9 (no result: AmpC no deterg)
CCCN(C(=O)Cn1nc(Cc2ccncc2)c2ccccc2c1=O)c1ccccc1C	none (no result: Shiga inhibitor, CHX counter, NS1 function inh, AmpC no deterg)
CC(C)[C@H](NC(=O)C1CC(=O)N(c2ccc(F)cc2)C1)C(=O)N1CCCCC1 (stereo partly specified)	AmpC detergent inconclusive
O=C1CC(N2CCc3ccccc32)C(=O)N1c1ccccc1 (stereo unspecified)	Shiga inhibitor 73
NC(=O)COC(=O)c1ccccc1Nc1ccc(SC(F)F)cc1	CHX counter 14
C/C(=N/NC(=O)OC(C)(C)C)c1ccco1	Shiga inhibitor 66, CHX counter 29
O=C(Cn1c(=O)nc(-c2ccccc2)c2cc(Cl)ccc21)N1CCN(c2ccc(F)cc2)CC1	none (no result: Shiga inhibitor, CHX counter, NS1 function inh, AmpC no deterg)
Cc1cccc(NC(=O)CCS(=O)(=O)c2ccc3c(c2)n(C)c(=O)c(=O)n3C)c1C	none (no result: Shiga inhibitor, CHX counter, NS1 function inh, AmpC no deterg)
O=c1c(Br)c(N2CCOCC2)cnn1-c1ccccc1	Shiga inhibitor 92, CHX counter 18, AmpC detergent inconclusive (no result: NS1 function inh)
CCOC(=O)c1cc(-c2ccc(C)cc2)nn1Cc1ccccc1	none (no result: Shiga inhibitor, CHX counter, NS1 function inh, AmpC no deterg)
O=C(NCCc1cn2ccsc2n1)c1cccs1	Shiga inhibitor 25, CHX counter 23
CCOC(=O)C1CCN(C(=O)c2ccc3c(c2)sc2nc(-c4ccccc4)cn23)CC1	none (no result: Shiga inhibitor, CHX counter, NS1 function inh, AmpC no deterg)
CCOC(=O)C1(Cc2cccc(Cl)c2)CCCN(C(=O)c2ccnn2C)C1 (stereo unspecified)	Shiga inhibitor 41, CHX counter 50, AmpC detergent inconclusive
COc1ccc(-c2nc3c4ccccc4ccn3c2C=O)cc1	none
CCc1ccccc1N(C)C(=O)Cc1c(C(=O)O)c(C)cn1C	none (no result: Shiga inhibitor, CHX counter, NS1 function inh, AmpC no deterg)
O=C(Nc1cccc(Br)c1)c1cccc(OC(=S)N2CCOCC2)c1	Shiga inhibitor 43.6, CHX counter 41.2
Cc1cc2c(s1)c1cnn(Cc3ccc(C(F)(F)F)cc3)c(=O)c1n2C	none (no result: AmpC detergent, NS1 function inh, AmpC no deterg)
CCc1ccc(C2=NN(S(C)(=O)=O)C(c3cccs3)C2)cc1 (stereo unspecified)	Shiga inhibitor 88, CHX counter 65, AmpC detergent inconclusive
COc1ccc(NC(=O)c2ccc3nc[nH]c3c2)c(OC)c1	none (no result: NS1 function inh)
Clc1cccc(Oc2cnc3ccccc3n2)c1	CHX counter 22.3
CCOC(=O)N1CCC(NC(=O)c2ccc3c(c2)N(Cc2cc(C)ccc2C)C(=O)c2ccccc2S3=O)CC1 (stereo unspecified)	none (no result: Shiga inhibitor, CHX counter, NS1 function inh, AmpC no deterg)
O=C(Nc1nc2ccccc2n1CCN1CCOCC1)c1ccccc1	CHX counter 10, AmpC detergent inconclusive
CC(C)c1nc2oc3c(N4CCNCC4)ncnc3c2c2c1CCC2	NS1 function inh 3.2µM (no result: Shiga inhibitor, CHX counter, AmpC detergent, AmpC no deterg)
Cc1ccc(S(=O)(=O)NN=C2CCC(C(C)(C)C)CC2)cc1[N+](=O)[O-] (stereo unspecified)	none
CCCc1cc(C(=O)N2CCCC(Cc3cccc(Cl)c3)(C(=O)OCC)C2)n(C)n1 (stereo unspecified)	Shiga inhibitor 65
O=S(=O)(CC(CN1CCCCC1)N1CCCCC1)c1ccccc1 (stereo unspecified)	CHX counter 27
O=S(=O)(NCc1cn2ccsc2n1)c1cccs1	CHX counter 23
CC1CN(C(=O)CCC(=O)N2CCOCC2)c2ccccc2O1 (stereo unspecified)	none
Cn1cc(/C=C2\SC(=O)N(c3ccc(O)cc3)C2=O)c2ccccc21	Shiga inhibitor 91, CHX counter 45
O=C(NCCc1cccs1)c1ccc(Cl)c(Cl)c1	Shiga inhibitor 72, CHX counter 44
Cc1cc(C)cc(NS(=O)(=O)c2ccc(NC(=S)Nc3ccccc3)cc2)c1	CHX counter 14
Cc1ccc(COc2ccc(Br)cc2/C=N/O)cc1	CHX counter 31
CSc1ncc(Cl)c(C(=O)Nc2c(C(=O)c3ccc(C)c(F)c3)oc3ccccc23)n1	none (no result: Shiga inhibitor, CHX counter, NS1 function inh, AmpC no deterg)
CCN(CC)CCCNC(=O)c1cc(-c2ccc(OC)c(OC)c2)on1	none (no result: Shiga inhibitor, CHX counter, NS1 function inh, AmpC no deterg)
CC1=NN(c2ccccc2)C(=O)C1N=Nc1ccc(N)cc1 (stereo unspecified)	Shiga inhibitor 80.3, CHX counter 55.2
Cc1ccnc(NC(=O)C23CC4CC(CC(C4)C2)C3)c1	CHX counter 12
O=C(Nc1ccc(F)cc1)C1C2CCC3C(CCC21)C3(Cl)Cl (stereo unspecified)	AmpC no deterg 14µM
CNc1cc([N+](=O)[O-])ccc1N/C=C/C(=O)c1cccs1	Shiga inhibitor 107, CHX counter 33, AmpC detergent inconclusive
